In the library only some 7.6% were active in any assay of this set; here they are far more common.
SW480 rerep – A quantitative high throughput screen for small molecules that induce DNA re-replication in SW480 colon adenocarcinoma cells; 340,000 tested, 1.8% active; AID 624297, 2012; SW480 DNA re-replication, Hoechst DNA content imaging, 48 h; Potency, µM (top dose mostly 46.1 µM), for inactives: at the highest dose re-replication activation, hits mostly activators; also: potency is read from the fitted curve at half-maximal effect; % of control where 0% means no effect; nearly all actives have a fitted effect of over 55% in size
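Treated cells incubate 48 hr (37 C, 5% CO2), are stained 40 min with Hoechst, and nuclear fluorescence is enumerated; a rise in nuclei with high DNA signal marks re-replication.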
hERG WT inh – qHTS for Inhibitors of KCHN2 3.1: Wildtype qHTS. 340,000 tested, 0.37% active. U2OS, BacMam KCNH2, thallium flux FluxOr; active compounds read low. Voltage-gated inwardly rectifying potassium channel KCNH2 (Homo sapiens), Q12809. AID 720551, 2013. activity change, % at 1.84 µM;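 active = maximum activity change below -70%; inconclusive = maximum activity change between -70% and -50%; inactive = maximum activity change above -50%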; also: % is scaled to controls: 0 for no effect and ±100 for the full control effect
Target sequence (Q12809 whole entry, looked up): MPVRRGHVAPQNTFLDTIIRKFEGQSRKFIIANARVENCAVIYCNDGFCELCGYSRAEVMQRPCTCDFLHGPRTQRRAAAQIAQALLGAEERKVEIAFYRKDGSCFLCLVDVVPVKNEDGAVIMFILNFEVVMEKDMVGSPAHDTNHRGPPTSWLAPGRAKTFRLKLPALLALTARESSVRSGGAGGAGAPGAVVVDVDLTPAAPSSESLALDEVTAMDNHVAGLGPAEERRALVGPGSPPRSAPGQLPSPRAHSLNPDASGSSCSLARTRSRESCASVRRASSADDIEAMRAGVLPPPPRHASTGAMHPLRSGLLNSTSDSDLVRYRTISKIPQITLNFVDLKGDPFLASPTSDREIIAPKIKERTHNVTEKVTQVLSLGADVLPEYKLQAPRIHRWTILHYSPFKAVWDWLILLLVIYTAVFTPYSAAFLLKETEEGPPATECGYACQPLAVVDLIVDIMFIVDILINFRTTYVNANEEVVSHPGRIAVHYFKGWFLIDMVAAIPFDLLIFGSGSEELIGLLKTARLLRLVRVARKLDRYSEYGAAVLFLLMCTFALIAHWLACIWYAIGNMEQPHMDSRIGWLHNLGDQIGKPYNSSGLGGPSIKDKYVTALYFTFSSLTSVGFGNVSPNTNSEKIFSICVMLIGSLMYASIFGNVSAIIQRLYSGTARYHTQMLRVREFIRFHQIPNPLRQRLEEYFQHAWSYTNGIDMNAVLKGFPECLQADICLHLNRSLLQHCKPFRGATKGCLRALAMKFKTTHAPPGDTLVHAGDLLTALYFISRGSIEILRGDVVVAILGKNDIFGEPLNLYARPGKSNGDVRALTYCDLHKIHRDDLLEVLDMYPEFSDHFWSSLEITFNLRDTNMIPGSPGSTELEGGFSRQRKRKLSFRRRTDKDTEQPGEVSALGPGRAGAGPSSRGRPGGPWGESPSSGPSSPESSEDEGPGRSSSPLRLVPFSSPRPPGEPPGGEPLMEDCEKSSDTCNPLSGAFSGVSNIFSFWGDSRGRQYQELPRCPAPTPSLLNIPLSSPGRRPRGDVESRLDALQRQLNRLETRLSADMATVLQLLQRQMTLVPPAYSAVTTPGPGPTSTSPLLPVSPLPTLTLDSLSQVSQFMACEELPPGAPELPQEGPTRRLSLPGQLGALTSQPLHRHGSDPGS
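U2OS cells transduced with wild-type KCNH2 virus are loaded with FluxOr dye for 45 min, and thallium flux is measured in kinetic reads before and after stimulation buffer. Rate constants are normalized to DMSO controls.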
MCF10A rereplic – A quantitative high throughput screen for small molecules that induce DNA re-replication in MCF 10a normal breast cells; MCF 10A DNA re-replication, Hoechst nuclear intensity, 48 h; Potency, µM (titrated, usually from 46.1 µM), for the others: at the highest dose activity, positive = re-replication, hits mostly activators; 350,000 tested, 2.9% active; also: potency is read from the fitted curve at half-maximal effect; % of control where 0% means no effect; nearly all actives have a fitted effect of over 50% in size
KB-V1 cytotox – qHTS assay for MDR1-selective chemotherapeutics: Primary screen using the drug-selected MDR subline cells KB-V1; KB-V1 MDR cells viability, CellTiter-Glo, 72 h; Potency, µM (highest dose often 46.1 µM), actives largely listed as cytotoxic; 400,000 tested, 3.4% active; AID 1347076, 2019; also: potency is read from the fitted curve at half-maximal effect; % is scaled to controls: 0 for no effect and ±100 for the full control effect; nearly all actives have a fitted effect of over 60% in size
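qHTS viability screen in drug-selected KB-V1 MDR cells: 72 h compound treatment at 37 degrees C, ATP luminescence end point.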
KCNH2 3.1 inh – qHTS for Inhibitors of KCHN2 3.1: Mutant qHTS; Potassium voltage-gated channel subfamily H member 2, brain isoform KCNH2 3.1 (human); U2OS KCNH2 3.1, thallium flux FluxOr; active compounds read low; activity change, % (tested at about 1.8 µM); 340,000 tested, 0.95% active; AID 720553, 2013;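 active = maximum activity change below -70%; inconclusive = maximum activity change from -70% to -50%; inactive = maximum activity change above -50%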;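 also: thallium influx rate constant from kinetic fluorescence after stimulation buffer; % is scaled to controls: 0 for no effect and ±100 for the full control effect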
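FluxOr-based Tl+ influx in U2OS cells transduced with KCNH2 3.1 virus; rate constants normalized to DMSO controls.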
KB-3-1 cytotox – qHTS assay for MDR1-selective chemotherapeutics: Primary screen using the parental adenocarcinoma cell KB-3-1 | KB-3-1 viability, CellTiter-Glo ATP luminescence, 72 h | Potency, µM (doses to about 46.1 µM), hits mostly cytotoxic | 400,000 tested, 1.4% active | AID 1347075, 2019; also: potency is read from the fitted curve at half-maximal effect; % is scaled to controls: 0 for no effect and ±100 for the full control effect; nearly all actives have a fitted effect of over 60% in size
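Luminescent ATP read-out (CellTiter-Glo) measures survival of drug-naive KB-3-1 cells after 72 h compound exposure at 37 °C. Titration series was screened from lowest to highest concentration, with DMSO vehicle plates as background controls.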
The depositor's hits bear a star; i = inactive; ? = inconclusive; · = not tested or not shown; [ ] = dose if it differs, or a comment. Unless noted, calls follow the shape of the dose curve; as a rule, active = well fitted curve in the direction sought with a large enough effect; inconclusive = small, poorly fitted or top-dose-only effect, or another doubt; inactive = no such curve, though single readings can be large; an effect the other way counts as inactive or inconclusive.

SMILES | SW480 rerep | hERG WT inh | MCF10A rereplic | KB-V1 cytotox | KCNH2 3.1 inh | KB-3-1 cytotox
CC(C)(C)c1ccc(/C=C/C(=O)c2ccc(NC3=NCCCS3)cc2)cc1 | ? | -8.4 | 18.4µM* | ? | -11.5 | ?
Cc1ccc2c(C)c(C(=O)NCc3ccc(S(N)(=O)=O)cc3)oc2c1 | -2.3% | -0.8 | 14.2% | i | -17.3 | i
COn1c2c(c3c4no[n+]([O-])c4ccc31)CCCC2 | -0.7% | -7.9 | 23.5% | i | 6.8 | i
Cc1cc(Cl)ccc1OCC(=O)NCCOC(=O)Nc1sc(=S)n(C)c1C | -4.4% | 0.0 | -1.9% | ? | 10.3 | i
Cc1ccc(CN2CCN(CCCc3ccccc3)CC2CCO)cc1 (stereo not drawn) | -6.1% | 9.9 | 20.7% | ? | -75.4* | i
FC(F)(F)c1cc(-c2ccco2)nc(NCCc2ccccc2)n1 | ? | 4.6 | 18.4µM* | i | -4.6 | i
O=C(/C=C/c1ccc(Br)cc1)c1ccc(NC2=NCCCS2)cc1 | 4.61µM* | 18.7 | 5.17µM* | i | 5.4 | 20.6µM*
COc1ccc2cc(C(C)C(=O)N3CCC(C)CC3)ccc2c1 (stereo not drawn) | ? | 2.4 | ? | ? | 4.0 | 20.6µM*
Cc1ccc(-c2nnc(SCC(=O)NC3CCCC3)nc2-c2ccc(C)cc2)cc1 | · | · | · | i | · | i
CN1OC[C@@H]2CN[C@H](c3cccc(-c4ccccc4)c3)C[C@@H]21 | 11.7%[9.22 µM] | 3.8 | 6.0% | i | 19.2 | i
Cc1ccc(S(=O)(=O)Nc2cc(Cl)ccc2-n2cncn2)cc1 | -6.0% | -6.6 | 4.6% | i | 5.4 | i
CCOc1ccc(NS(=O)(=O)c2ccc(NC(=S)NC(=O)CC(C)C)cc2)cc1 | ? | -5.8 | ? | ? | -10.0 | i
Cc1cc(Cl)cc(C)c1OCCCCn1ccnc1 | -10.7% | -17.5 | 5.0% | ? | -14.0 | i
CC1=CCC(C(=O)O)C(C(=O)NC2CCCCC2)C1 (stereo not drawn) | 6.6% | 3.0 | -2.3% | i | 27.7 | i
COc1cc(C)c(CN2CCC(n3nccc3NC(=O)C3CCOC3)CC2)cc1C (stereo not drawn) | ? | 35.9 | -0.9% | i | -16.5 | i
CC(C)(C)c1ccc(NC(=O)CON=C(N)c2ccccc2)cc1 | 0.291µM* | 1.7 | 14.7% | i | -20.1 | i
CC(C)(C)n1nnnc1C(c1ccc(Cl)cc1)N1CCCc2ccccc21 (stereo not drawn) | -3.8% | 2.6 | 3.4% | ? | -20.2 | i
COc1ccc(CC(=O)OCC(=O)c2ccc(F)cc2)cc1 | 0.7% | -10.5 | 2.2% | i | -9.7 | i
COc1ccc(/C=C(/NC(=O)c2ccc(C)cc2)C(=O)N2CCCC2)cc1OC | -36.3% | -0.6 | ? | i | -7.3 | i
CCSc1nnc(NC(=O)CSc2nnc(Cc3cccn3C)n2CCc2ccccc2)s1 | 2.4% | 21.1 | -1.6% | 8.2µM* | 8.4 | i
CCN=c1scc(-c2cccs2)n1/N=C/c1cc(OC)ccc1O | ? | -5.5 | 5.8µM* | ? | -1.9 | 18.4µM*
O=S(=O)(Nc1ccccc1N1CCCCC1)c1ccc(Cl)s1 | -1.2% | -4.2 | 2.6% | i | 4.3 | 13µM*
COCc1c(C(=O)N2CCN(CCOc3ccccc3)CC2)oc2ccccc12 | ? | 16.0 | 7.0% | ? | -6.6 | i
COc1ccc2[nH]c3c(=O)n(/N=C/[C@H]4C(C)C=C(C)CC4C)c(=O)[nH]c3c2c1 (stereo partly drawn) | 18.4µM* | -5.1 | 11.6µM* | i | -4.8 | ?
COc1ccc(C)cc1Nc1n[n+](-c2ccccc2)c(-c2c(OC)ccc3ccccc23)s1 | 1.2%[9.22 µM] | -15.4 | ? | ? | -9.8 | 18.4µM*
SMILES | SW480 rerep | hERG WT inh | MCF10A rereplic | KB-V1 cytotox | KCNH2 3.1 inh | KB-3-1 cytotox
CC(C)=CCC/C(C)=C/C=C/C(C)=C/C=C/C(C)=C/C=C/C=C(C)/C=C/C=C(C)/C=C/C=C(\C)CCC=C(C)C | 18.8µM* | · | ? | · | · | ·
COCCNc1ncnc2c1ncn2[C@H]1CN(Cc2ccc(F)cc2)C[C@@H](CO)O1 | · | · | · | i | · | i
NC(=O)CSc1nc2scc(-c3ccc(Cl)cc3)c2c(=O)n1Cc1ccccc1 | 20.3% | i | ? | i | -5.3 | i
COc1cc(NC(=O)CCc2c(C)nc3c(c(C)nn3-c3ccccc3)c2C)cc(OC)c1OC | · | · | · | i | · | i
COc1ccc(NC(=O)c2cccc(F)c2)cc1Cl | -18.8% | 0.2 | -1.1% | i | -5.2 | i
CC1CCCN(C(=O)COC(=O)C2CCN(S(=O)(=O)c3c(Cl)cccc3Cl)CC2)C1 (stereo not drawn) | -0.2% | 3.7 | 0.1% | i | -6.0 | i
Cc1ccc2oc(=O)cc(CN3CCN(C/C=C/c4ccccc4)CC3)c2c1 | -31.5% | -7.0 | -1.8% | i | -102.0* | i
O=C(Nc1ccccc1)Nc1sccc1-c1nc2ccccc2s1 | 12.1% | -0.9 | ? | i | -3.8 | i
c1cnc(N2CCN(c3nc4ccccc4n4cnnc34)CC2)nc1 | -9.7% | 59.8 | -2.7% | 7.31µM* | 11.5 | ?
Cc1ccn2c(NC3CCCC3)c(-c3ccncc3)nc2c1 | -26.2% | 4.2 | 3.4% | i | 40.5 | i
COc1ccccc1N1CCN(C(=O)CN(Cc2ccccc2)S(C)(=O)=O)CC1 | 1.8% | -40.3 | 6.6% | 10.3µM* | 4.0 | i
N#Cc1c(-c2ccccc2)c(-c2ccccc2)nn(CC(=O)NNC(=O)Nc2ccc(Cl)c(Cl)c2)c1=O | ? | 6.6 | ? | i | -1.4 | ?
CC(CC(=O)Nc1ccc2c(c1)c(=O)n(C)n2-c1ccc2ccccc2c1)C(F)(F)F (stereo not drawn) | · | · | · | 5.8µM* | · | 5.8µM*
O=C(Cc1ccc(Cl)cc1)c1c[nH]c(C(=O)NCCCn2ccnc2)c1 | -80.6% | 6.2 | 1.84µM* | i | 4.7 | i
Cc1cc(C)n2nc(/C(C#N)=C/c3ccccn3)c(C#N)c2n1 | 3.26µM* | 2.4 | 6.51µM* | i | -1.0 | i
CC(C)n1nnc(-c2ccc(OCc3ccccc3F)cc2)n1 | 14.6µM* | 2.0 | -2.5% | i | 4.5 | i
Cc1cccc(N2CCN(C(=O)c3ccncc3)CC2C)c1 (stereo not drawn) | ? | -0.2 | 18.7% | i | 4.9 | ?
NC(=S)NNc1c(F)c(F)c(F)c(F)c1F | 14.2% | 3.8 | 14.6µM* | i | -12.2 | ?
O=C(Nc1ccc(C(F)(F)F)cc1)c1cc(-c2cccnc2)nc2ccc(Br)cc12 | ? | -3.3 | 5.17µM* | ? | -47.2 | i

Compound activity (PubChem)
